# From PubChem BioAssay
# Records with an inconclusive call do not appear. Calls of active or inactive are those of the source. Cut-off read from the data, not from the text of the source, unless noted: active = inhibition above about 80%; inactive = the rest.
# Experiments:
# [1] = hESC survival regulators, cell-based (AID 493140; call rule not given here;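 note: cells exposed to compounds for four days before counting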); conditions: human embryonic stem cell survival screen; stronger effect = higher value
# [2] = tested on: Hepatitis C virus NS3 helicase; experiment: HCV NS3 helicase inhibitors, primary screen, biochemical, fluorescence polarization, LOPAC1280 library (AID 687035; in the data active = inhibition above about 37%); conditions: Purified HCV NS3 helicase, Cy5-dT15 ssDNA binding fluorescence polarization; stronger effect = higher value; concentration not given here
# [3] = Cy5 fluorescence quenching or enhancement artefacts, artefact control for HCV NS3 helicase inhibitor project, biochemical, LOPAC1280 (AID 687037; call rule not given here); conditions: Cy5-DNA-NS3h complex fluorescence interference counterscreen
# [4] = growth inhibition of DIPG glioma cells, dose response, cell-based, SU-DIPG-XVII, MIPE5.0, CellTiter-Glo, qHTS (AID 1347060; cut-off not given, nearly all actives have AC50 up to about 26 µM;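 for AC50: cells exposed to compound for 48 hours before viability readout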); conditions: SU-DIPG-XVII viability, CellTiter-Glo ATP luminescence
# [5] = growth inhibition of DIPG glioma cells, dose response, cell-based, SU-DIPG-XIII, MIPE4.0, CellTiter-Glo, qHTS (AID 1347061; cut-off not given, nearly all actives have AC50 up to about 37 µM;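 note: cells exposed to compound for 48 hours before readout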); conditions: SU-DIPG-XIII viability, CellTiter-Glo ATP luminescence
# [6] = growth inhibition of DIPG glioma cells, dose response, cell-based, JHH-DIPG-1, MIPE4.0, CellTiter-Glo, qHTS (AID 1347062; cut-off not given, nearly all actives have AC50 up to about 27 µM;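 for AC50: cells exposed to compound for two days before readout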); conditions: JHH-DIPG-1 viability, CellTiter-Glo ATP luminescence
# [7] = growth inhibition of DIPG glioma cells, dose response, cell-based, SU-DIPG-IV, MIPE4.0, CellTiter-Glo, qHTS (AID 1347063; cut-off not given, nearly all actives have AC50 up to about 30 µM;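 note: compound exposure lasted 48 hours before the viability readout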); conditions: SU-DIPG-IV viability, CellTiter-Glo ATP luminescence
# [8] = viability loss in pontine glioma line – cell-based, SU-DIPG-XXV, MIPE5.0, CellTiter-Glo, qHTS, dose response (AID 1347065; cut-off not given, nearly all actives have AC50 up to about 26 µM;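 note: cells exposed to compound for 48 hours before ATP readout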); conditions: CellTiter-Glo ATP luminescence
# [9] = SU-DIPG-VI glioma cell viability, MIPE4.0 library, CellTiter-Glo luminescence, qHTS (AID 1347066; cut-off not given, nearly all actives have AC50 up to about 30 µM;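 note: cells exposed to compound for 48 hours before readout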); conditions: CellTiter-Glo ATP luminescence
# [10] = SU-DIPG-XXV glioma cell viability, MIPE5.0 library, qHTS (AID 1347068; cut-off not given, nearly all actives have IC50 up to about 30 µM;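 for IC50: cells exposed to compound for 48 hours before viability readout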)
# [11] = phospholipid biosynthesis inhibitors in animal cells, primary screen, cell-based, LOPAC library, screen 4 (AID 1347384; call rule not given here); conditions: phospholipid biosynthesis inhibition screen, at 10 µM
# [12] = HDN33 neuroblastoma growth inhibition, cell-based, chromothripsis tumors, cisplatin or BGB combos (AID 1671450); conditions: HDN33 neuroblastoma cells, stronger effect = higher value;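 note: cells exposed to compound for four days; 0% = vehicle DMSO and 100% = cell killing by high DMSO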
# [13] = LFS_MB_1R medulloblastoma cell growth inhibition, synergistic combos for chromothripsis tumors, cisplatin or BGB combos (AID 1671452); conditions: LFS_MB_1R medulloblastoma cells, stronger effect = higher value;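 note: cells exposed for 96 hours before readout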
# [14] = HTB85 osteosarcoma cell growth inhibition, synergistic combos for chromothripsis tumors, BGB or cisplatin IC20 combos (AID 1671453); conditions: HTB85 osteosarcoma cells, drug combinations, stronger effect = higher value;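 note: cells exposed for 96 hours before readout; 0% = vehicle DMSO and 100% = high DMSO killing control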
# [15] = MDA-MB-436 breast carcinoma cell growth inhibition, synergistic combos for chromothripsis tumors, BGB or cisplatin combos (AID 1671458; call rule not given here;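 note: cells exposed for 96 hours; 0% = vehicle DMSO and 100% = killing by high DMSO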); conditions: MDA-MB-436 breast carcinoma growth inhibition, drug combinations, stronger effect = higher value
# [16] = growth inhibition of BT084 medulloblastoma cells, cell-based, ICGC_MB145, cisplatin and BGB IC40 combos (AID 1671461); conditions: drug combinations, stronger effect = higher value;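 note: cells exposed to drugs for 96 hours; 0% = vehicle DMSO and 100% = high DMSO full killing control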
# [17] = growth inhibition of RCMB18 medulloblastoma cells, cell-based, cisplatin and BGB IC40 combos (AID 1671462); conditions: stronger effect = higher value;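 note: cells exposed to compound for four days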
# [18] = growth inhibition of CRL1545 osteosarcoma cells, cell-based, cisplatin and BGB IC20 combos (AID 1671464); conditions: stronger effect = higher value;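 note: cells exposed to compound for 96 hours before readout; 0% = vehicle DMSO and 100% = high DMSO killing control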
# [19] = reducers of polyQ inclusions in PC12 cells, cell-based, NGF-treated PC12, GFPQ80 (AID 1614); conditions: PC12 NGF-treated GFP-polyQ80 inclusion reduction;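 note: lower means fewer inclusions and 0 means no inclusions at all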
# [20] = JHH-DIPG-1 glioma cell viability, MIPE5.0 library, CellTiter-Glo luminescence, qHTS (AID 1347067; cut-off not given, nearly all actives have AC50 up to about 26 µM;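 note: cells exposed to compound for 48 hours before readout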); conditions: JHH-DIPG-1 glioma viability, CellTiter-Glo ATP luminescence
# [21] = measured here: with BGB IC20 combination, at 0.5 µM
# [22] = measured here: with cisplatin IC20 combination, at 0.5 µM
# [23] = measured here: combination with BGB IC40, at 0.05 µM
# [24] = measured here: combination with cisplatin, at 0.5 µM
# [25] = measured here: combination with cisplatin, at 5 µM
# [26] = measured here: with BGB IC20, at 0.5 µM
# [27] = measured here: with BGB IC20, at 5 µM
# [28] = measured here: with cisplatin IC20, at 0.5 µM
# [29] = measured here: with cisplatin IC20, at 5 µM
# [30] = measured here: BGB combination, at 0.5 µM
# [31] = measured here: BGB combination, at 5 µM
# [32] = measured here: cisplatin combination, at 0.5 µM
# [33] = measured here: cisplatin combination, at 5 µM
# [34] = cisplatin combination, at 0.5 µM
# [35] = measured here: BGB IC40 combination 0.05 uM, at 0.05 µM
# [36] = measured here: BGB IC40 combination, at 0.05 µM
compound,measurement,setting,value
O=C1c2c(O)ccc(O)c2C(=O)c2c(NCCNCCO)ccc(NCCNCCO)c21,survival,[1],0.583 (inactive)
same,inhibition,[2],119% (active)
same,fluorescence ratio (interference),[3],0.5 (active)
same,AC50,[4],0.417 µM (active)
same,AC50,[5],18.7 µM (active)
same,AC50,[6],2.35 µM (active)
same,AC50,[7],6.62 µM (active)
same,AC50,[8],11.8 µM (active)
same,AC50,[9],23.5 µM (active)
same,IC50,[10],18.6 µM (active)
same,outcome,[11],inactive
same,inhibition,"[12]; BGB combo, at 5 µM",98.9%
same,inhibition,[12]; at 0.5 µM,60.1% (inactive)
same,inhibition,"[12]; cisplatin combo, at 5 µM",99.3%
same,inhibition,[12]; [21],57.7%
same,inhibition,[12]; [22],53.6%
same,inhibition,"[12]; single agent, at 5 µM",99.3%
same,inhibition,[13]; at 0.5 µM,-4.33% (inactive)
same,inhibition,[13]; [23],1.71%
same,inhibition,[13]; [24],72.8%
same,inhibition,[13]; [25],94.2%
same,inhibition,[14]; at 0.5 µM,94.8% (active)
same,inhibition,[14]; [26],90.1%
same,inhibition,[14]; [27],99.7%
same,inhibition,[14]; [28],97.6%
same,inhibition,[14]; [29],99.8%
same,inhibition,"[14]; single agent, at 5 µM",99.8%
same,inhibition,[15]; at 0.5 µM,53.4% (inactive)
same,inhibition,[15]; [30],42.1%
same,inhibition,[15]; [31],93.8%
same,inhibition,[15]; [32],45.8%
same,inhibition,[15]; [33],95.6%
same,inhibition,[16]; at 0.5 µM,-10.6% (inactive)
same,inhibition,[16]; [34],42.8%
same,inhibition,"[16]; cisplatin combination, at 5 µM",49.8%
same,inhibition,[16]; [35],-13%
same,inhibition,"[16]; single agent, at 5 µM",75.3%
same,inhibition,[17]; at 0.5 µM,-1.35% (inactive)
same,inhibition,"[17]; cisplatin combo, at 5 µM",70.8%
same,inhibition,[17]; [36],-3.01%
same,inhibition,[17]; [24],-18.9%
same,inhibition,"[17]; single agent, at 5 µM",55.2%
same,inhibition,[18]; at 0.5 µM,65.5% (inactive)
same,inhibition,[18]; [21],74%
same,inhibition,[18]; [22],61.2%
same,inhibition,"[18]; single agent, at 0.05 µM",43.2%
same,inhibition,"[18]; single agent, at 5 µM",99.2%
O=C(C1CCCCC1)N1CC(=O)N2CCc3ccccc3C2C1 (stereo not given),inclusion score,[19],2
same,survival,[1],12.2 (inactive)
same,inhibition,[2],-3% (inactive)
same,fluorescence ratio (interference),[3],1 (inactive)
same,AC50,[4],26.3 µM (active)
same,outcome,[5],inactive
same,outcome,[6],inactive
same,outcome,[7],inactive
same,outcome,[8],inactive
same,outcome,[9],inactive
same,outcome,[20],inactive
same,outcome,[10],inactive
same,outcome,[11],inactive
CC(=O)OCC(CCn1cnc2cnc(N)nc21)COC(C)=O,outcome,[4],inactive
same,outcome,[5],inactive
same,outcome,[6],inactive
same,outcome,[7],inactive
same,outcome,[8],inactive
same,outcome,[9],inactive
same,outcome,[20],inactive
same,outcome,[10],inactive
same,outcome,[11],inactive
same,inhibition,"[12]; BGB combo, at 5 µM",-6.25%
same,inhibition,[12]; at 0.5 µM,-3.67% (inactive)
same,inhibition,"[12]; cisplatin combo, at 5 µM",8.87%
same,inhibition,[12]; [21],-10.2%
same,inhibition,[12]; [22],4.72%
same,inhibition,"[12]; single agent, at 5 µM",-14.6%
same,inhibition,[13]; at 0.5 µM,-6.39% (inactive)
same,inhibition,[13]; [23],-41.8%
same,inhibition,[13]; [24],-15.8%
same,inhibition,[13]; [25],-6.32%
same,inhibition,[14]; at 0.5 µM,-2.55% (inactive)
same,inhibition,[14]; [26],-18%
same,inhibition,[14]; [27],-24.7%
same,inhibition,[14]; [28],0.506%
same,inhibition,[14]; [29],-48.5%
same,inhibition,"[14]; single agent, at 5 µM",-10%
same,inhibition,[15]; at 0.5 µM,-18.3% (inactive)
same,inhibition,[15]; [30],-5.73%
same,inhibition,[15]; [31],-13.3%
same,inhibition,[15]; [32],-45.7%
same,inhibition,[15]; [33],-24.3%
same,inhibition,[16]; at 0.5 µM,-39.8% (inactive)
same,inhibition,[16]; [34],-22.3%
same,inhibition,"[16]; cisplatin combination, at 5 µM",-19.5%
same,inhibition,[16]; [35],-14.8%
same,inhibition,"[16]; single agent, at 5 µM",-21.3%
same,inhibition,[17]; at 0.5 µM,-15.5% (inactive)
same,inhibition,"[17]; cisplatin combo, at 5 µM",-24.5%
same,inhibition,[17]; [36],-9.28%
same,inhibition,[17]; [24],3.82%
same,inhibition,"[17]; single agent, at 5 µM",-35%
same,inhibition,[18]; at 0.5 µM,-2.74% (inactive)
same,inhibition,[18]; [21],4.75%
same,inhibition,[18]; [22],-8.9%
same,inhibition,"[18]; single agent, at 0.05 µM",-17%
same,inhibition,"[18]; single agent, at 5 µM",5.18%
